# Source: PubChem BioAssay (NCI)
# Compounds without any hit were thinned out: in the full panel of roughly 79,000, 15% have a hit. Values without a mark were called inactive. The source made the active and inactive calls. No stated cut-off is given here; in the data, active means growth inhibition above about 70%; inactive means the rest.
# Experiments:
# [1] = NCI Yeast Anticancer Drug Screen. Data for the rad52 strain (AID 147);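 further: 0% = growth of vehicle-treated control cultures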; conditions: S. cerevisiae rad52 mutant growth inhibition, hits give high values
# How it was run: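 The repair-mutant yeast strain was incubated with compounds, then growth was read and inhibition derived relative to vehicle.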
# [2] = NCI Yeast Anticancer Drug Screen. Data for the wt1 strain (AID 149);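 further: 0% = growth of vehicle-treated wt1 cultures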; conditions: S. cerevisiae wt1 strain (SPY 50644) growth inhibition, hits give high values
# How it was run: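 wt1 yeast, compound-treated; % growth inhibition vs vehicle control.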
# [3] = NCI Yeast Anticancer Drug Screen. Data for the rad50EPP+ strain (AID 151);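 further: 0% = growth of vehicle-treated control cultures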; conditions: S. cerevisiae rad50 mutant strain, hits give high values
# How it was run: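 Vehicle-normalised growth inhibition; rad50EPP+ yeast strain, altered in DNA damage repair, compound-treated.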
# [4] = NCI Yeast Anticancer Drug Screen. Data for the mgt1 strain (AID 153); conditions: S. cerevisiae mgt1 mutant growth inhibition, hits give high values
# How it was run: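 Vehicle-normalized growth inhibition is determined in mgt1 yeast, a strain selected for a defined alteration in DNA repair or cell cycle control.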
# [5] = NCI Yeast Anticancer Drug Screen. Data for the rad50 strain (AID 155);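 further: 0% = growth of vehicle-only cultures of the same strain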; conditions: S. cerevisiae rad50 strain growth inhibition, hits give high values
# How it was run: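 Genetically altered yeast (DNA repair pathway); compound treatment; growth inhibition vs vehicle ctrl.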
# [6] = NCI Yeast Anticancer Drug Screen. Data for the mec2-1 strain (AID 157); conditions: S. cerevisiae mec2-1 strain, hits give high values
# How it was run: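 Mutant yeast (mec2-1) grown with compound; growth inhibition relative to vehicle control reported.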
# [7] = NCI Yeast Anticancer Drug Screen. Data for the rad14 strain (AID 159);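 further: 0% = growth of vehicle-treated control cultures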; conditions: S. cerevisiae rad14 strain growth inhibition, hits give high values
# How it was run: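 Test compounds were applied to a repair-deficient yeast strain. Its growth was then compared with that of cultures given vehicle alone, and inhibition was expressed relative to those controls.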
# [8] = NCI Yeast Anticancer Drug Screen. Data for the sgs1 mgt1 strain (AID 161);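 further: 0% = growth of cultures given vehicle only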; conditions: S. cerevisiae sgs1 mgt1 strain, hits give high values
# How it was run: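 Growth of a repair-deficient yeast mutant was monitored after compound treatment and expressed as inhibition relative to vehicle-treated cultures.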
# [9] = NCI Yeast Anticancer Drug Screen. Data for the CLN2oe strain (AID 163);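 further: 0% = growth of vehicle-only control cultures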; conditions: S. cerevisiae CLN2oe strain, hits give high values
# How it was run: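 Compounds are applied to yeast harbouring a defined cell-cycle control change; reduced growth compared with vehicle-treated controls gives the value.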
# [10] = NCI Yeast Anticancer Drug Screen. Data for the cln2 rad14 strain (AID 165);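 further: 0% = growth equal to vehicle treated cultures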; conditions: S. cerevisiae cln2 rad14 strain, hits give high values
# How it was run: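 Readout is yeast growth inhibition versus vehicle-treated controls, using a strain with cln2 and rad14 alterations exposed to compound.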
# [11] = NCI Yeast Anticancer Drug Screen. Data for the bub3 strain (AID 167); conditions: S. cerevisiae bub3 mutant strain, hits give high values
# How it was run: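 Yeast carrying a defined mutation is treated with each compound, and growth is compared with that of vehicle-exposed cells to give inhibition.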
# [12] = NCI Yeast Anticancer Drug Screen. Data for the wt2 strain (AID 169);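 further: 0% = growth of vehicle-treated yeast cultures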; conditions: S. cerevisiae wt2 strain growth inhibition, hits give high values
# How it was run: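 Against vehicle-treated controls, the growth of yeast exposed to each compound was compared, and the inhibition was recorded.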
# [13] = NCI Yeast Anticancer Drug Screen. Data for the mlh1 strain (AID 171);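 further: 0% = growth of vehicle-treated control cultures of the same strain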; conditions: S. cerevisiae mlh1 strain growth inhibition, hits give high values
# How it was run: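 Measured: yeast growth. Reference: vehicle-treated controls. Organism: strain with a defined alteration affecting DNA damage repair or cell cycle control, treated with compound.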
# [14] = NCI Yeast Anticancer Drug Screen. Data for the sgs1 strain (AID 173);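 further: 0% = growth of vehicle-only control cultures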; conditions: S. cerevisiae sgs1 mutant, hits give high values
# How it was run: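 Each compound was added to cultures of the altered yeast strain. Growth was recorded, and inhibition was derived by comparison with vehicle controls.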
# [15] = NCI Yeast Anticancer Drug Screen. Data for the rad18 strain (AID 177); conditions: S. cerevisiae rad18 mutant growth inhibition, hits give high values
# How it was run: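 Vehicle-treated cultures served as the baseline for scoring compound-induced growth inhibition in DNA-repair-mutant yeast.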
# [16] = at 5.0 µM (retest, dose inferred, filed as 0.5)
# [17] = at 50.0 µM (retest, dose inferred, filed as 5.0)
smiles,measurement,setting,value
Clc1ccc(NCNC2Nc3ccccc3N2)cc1Cl,growth inhibition,[1]; at 1.2 µM,-1%
same,growth inhibition,[1]; at 3.7 µM,-1%
same,growth inhibition,[1]; at 11.0 µM,18%
same,growth inhibition,[1]; at 33.0 µM,97% (active)
same,growth inhibition,[1]; at 100.0 µM,98% (active)
same,growth inhibition,[2]; at 1.2 µM,2%
same,growth inhibition,[2]; at 3.7 µM,7%
same,growth inhibition,[2]; at 11.0 µM,8%
same,growth inhibition,[2]; at 33.0 µM,81% (active)
same,growth inhibition,[2]; at 100.0 µM,99% (active)
same,growth inhibition,[3]; at 1.2 µM,8%
same,growth inhibition,[3]; at 3.7 µM,16%
same,growth inhibition,[3]; at 11.0 µM,88% (active)
same,growth inhibition,[3]; at 33.0 µM,98% (active)
same,growth inhibition,[3]; at 100.0 µM,98% (active)
same,growth inhibition,[4]; at 1.2 µM,-4%
same,growth inhibition,[4]; at 3.7 µM,-3%
same,growth inhibition,[4]; at 11.0 µM,4%
same,growth inhibition,[4]; at 33.0 µM,85% (active)
same,growth inhibition,[4]; at 100.0 µM,99% (active)
same,growth inhibition,[5]; at 1.2 µM,-1%
same,growth inhibition,[5]; at 3.7 µM,-3%
same,growth inhibition,[5]; [16],4%
same,growth inhibition,[5]; at 11.0 µM,17%
same,growth inhibition,[5]; at 33.0 µM,93% (active)
same,growth inhibition,[5]; [17],99% (active)
same,growth inhibition,[5]; at 50.0 µM,25.6%
same,growth inhibition,[5]; at 100.0 µM,98% (active)
same,growth inhibition,[6]; at 1.2 µM,0%
same,growth inhibition,[6]; at 3.7 µM,5%
same,growth inhibition,[6]; [16],-6%
same,growth inhibition,[6]; at 11.0 µM,17%
same,growth inhibition,[6]; at 33.0 µM,93% (active)
same,growth inhibition,[6]; [17],99% (active)
same,growth inhibition,[6]; at 50.0 µM,9.15%
same,growth inhibition,[6]; at 100.0 µM,98% (active)
same,growth inhibition,[7]; at 1.2 µM,0%
same,growth inhibition,[7]; at 3.7 µM,3%
same,growth inhibition,[7]; at 11.0 µM,13%
same,growth inhibition,[7]; at 33.0 µM,96% (active)
same,growth inhibition,[7]; at 100.0 µM,99% (active)
same,growth inhibition,[8]; [16],18%
same,growth inhibition,[8]; [17],99% (active)
same,growth inhibition,[8]; at 50.0 µM,8.15%
same,growth inhibition,[9]; at 1.2 µM,-5%
same,growth inhibition,[9]; at 3.7 µM,-13%
same,growth inhibition,[9]; at 11.0 µM,-3%
same,growth inhibition,[9]; at 33.0 µM,89% (active)
same,growth inhibition,[9]; at 100.0 µM,98% (active)
same,growth inhibition,[10]; [16],20%
same,growth inhibition,[10]; [17],83% (active)
same,growth inhibition,[10]; at 50.0 µM,-9.7%
same,growth inhibition,[11]; at 1.2 µM,1%
same,growth inhibition,[11]; at 3.7 µM,-8%
same,growth inhibition,[11]; [16],26%
same,growth inhibition,[11]; at 11.0 µM,-2%
same,growth inhibition,[11]; at 33.0 µM,91% (active)
same,growth inhibition,[11]; [17],99% (active)
same,growth inhibition,[11]; at 50.0 µM,10.2%
same,growth inhibition,[11]; at 100.0 µM,99% (active)
same,growth inhibition,[12]; at 1.2 µM,-4%
same,growth inhibition,[12]; at 3.7 µM,-1%
same,growth inhibition,[12]; at 11.0 µM,9%
same,growth inhibition,[12]; at 33.0 µM,91% (active)
same,growth inhibition,[12]; at 100.0 µM,98% (active)
same,growth inhibition,[13]; at 1.2 µM,-2%
same,growth inhibition,[13]; at 3.7 µM,0%
same,growth inhibition,[13]; at 11.0 µM,13%
same,growth inhibition,[13]; at 33.0 µM,71% (active)
same,growth inhibition,[13]; at 100.0 µM,99% (active)
same,growth inhibition,[14]; at 1.2 µM,1%
same,growth inhibition,[14]; at 3.7 µM,5%
same,growth inhibition,[14]; at 11.0 µM,34%
same,growth inhibition,[14]; at 33.0 µM,92% (active)
same,growth inhibition,[14]; at 100.0 µM,99% (active)
same,growth inhibition,[15]; at 1.2 µM,27%
same,growth inhibition,[15]; at 3.7 µM,65%
same,growth inhibition,[15]; at 11.0 µM,92% (active)
same,growth inhibition,[15]; at 33.0 µM,96% (active)
same,growth inhibition,[15]; at 100.0 µM,98% (active)
